Laboratory results published in PubChem BioAssay (NCATS).
Results filed as inconclusive are left out. Entries that show only a call come without a potency. Active and inactive are the calls of the source. The call rests on the fitted dose curve; in most records, active means well fitted inhibition curve with a large enough effect; inconclusive means small, poorly fitted or top-dose-only effect; inactive means flat fitted curve, though single readings scatter.

Test system: MKL-2
Test: qHTS assay to identify novel small-molecules to repurpose for Merkel cell carcinoma treatment (AID 1296009); further: nearly all actives have a fitted effect of over 60% in size
Details: MCC and control cell lines, CellTiter-Glo viability, 72 h; series mostly up to 46 µM
In short: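 Dose-response viability screen; 72 hr exposure at 37 degree celsius; CellTiter-Glo added, 10 min room temperature, luminescence read; RLUs scaled between no-cell and DMSO wells.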
Potency means the concentration at half of the fitted maximal effect.

Structure (SMILES)	Potency
Nc1ncnc2c1c(-c1cccc(OCc3ccccc3)c1)cn2C1CC(CN2CCC2)C1 (stereo not drawn)	inactive
CC(C)C[C@@H](C(=O)N[C@H](C(=O)OC1CCCC1)c1ccccc1)[C@H](O)C(=O)NO	23.5 µM (active)
O=C1Nc2ccc(I)cc2C1=Cc1cc(Br)c(O)c(Br)c1	inactive
C=CCc1cccc(C=NNC(=O)CN2CCN(Cc3ccccc3)CC2)c1O	16.6 µM (active)
CN1C(=O)C(Cc2c[nH]c3ccccc23)NC1=S (stereo not drawn)	inactive
Cc1ccc(C(=O)N(CCCN)[C@@H](c2oc3cc(Cl)ccc3c(=O)c2Cc2ccccc2)C(C)C)cc1	8.33 µM (active)
Cc1cccc2c1CC[C@H](CN1CCC(c3c(Cl)cccc3Cl)CC1)C[C@@H]2O	inactive
COC1CCC(C(=O)c2ccc3nc4c(cc3c2)CCCO4)CC1 (stereo not drawn)	inactive
Cc1ccc2c(c1)c1c(n2CCc2ccc(C)nc2)CCN(C)C1	inactive
Cc1c(C(=O)Nc2ccc(N3C[C@@H](C)O[C@@H](C)C3)nc2)cccc1-c1ccc(OC(F)(F)F)cc1	inactive
O=C(O)c1ccc(O)c2ncc(N3CCOCC3)cc12	14.8 µM (active)
CSc1cccc(Nc2ncc3cc(-c4c(Cl)cccc4Cl)c(=O)n(C)c3n2)c1	inactive
CN(C)CCN(Cc1ccc(Cl)cc1)c1ccccn1	inactive
CC(C)C[C@H](NC(=O)c1cc2ccccc2s1)C(=O)N1CCN(C(=O)[C@H](CO)NS(=O)(=O)c2ccc(Cl)cc2Cl)CC1	inactive
CC1=C[C@@H]2[C@@H]([C@@H](O)C[C@@]3(C)[C@H]2C[C@@H](C)[C@]3(O)C(=O)CO)[C@@]2(C)Cc3cnn(-c4ccccc4)c3C=C12	inactive
Cc1cnc(Nc2cccc(CN3CCOCC3)c2)nc1Nc1cccc(S(=O)(=O)NC(C)(C)C)c1	inactive
O=C(O)Cc1cccc(OCCCN(Cc2cccc(C(F)(F)F)c2Cl)CC(c2ccccc2)c2ccccc2)c1	inactive
CC(C)N(CCCNC(=O)Nc1ccc(C(C)(C)C)cc1)C[C@H]1O[C@@H](n2cc(Br)c3c(N)ncnc32)[C@H](O)[C@H]1O	inactive
COc1ccc(-c2cc3nccn3c(Nc3ncccc3C(N)=O)n2)cc1OC	inactive

Structure (SMILES)	Potency
O=C(CO)N1CCC(c2[nH]nc(-c3ccc(Cl)cc3)c2-c2ccncn2)CC1	inactive
CN[C@@H]1CN(c2ccc3c(=O)c(C(=O)O)cn(-c4nccs4)c3n2)C[C@@H]1OC	3.23 µM (active)
CN(C)CC[C@H](CSc1ccccc1)Nc1ccc(S(=O)(=O)NC(=O)c2ccc(N3CCN(Cc4ccccc4-c4ccc(Cl)cc4)CC3)cc2)cc1[N+](=O)[O-]	0.235 µM (active)
C[C@@H](O[C@H]1OCCN(Cc2n[nH]c(=O)[nH]2)[C@@H]1c1ccc(F)cc1)c1cc(C(F)(F)F)cc(C(F)(F)F)c1	inactive
CC1=C(C(=O)Nc2cc3cn[nH]c3cc2F)C(c2ccc(C(F)(F)F)cc2)CC(=O)N1 (stereo not drawn)	inactive
C#CCN(C)CC1=Cc2ccccc2Oc2ccccc21	inactive
Cc1ccc(NC(=O)c2cccc(N(C)C)c2)cc1NC(=O)c1ccc(O)cc1	2.96 µM (active)
CC(C)(C)c1nc(-c2cccc(NS(=O)(=O)c3c(F)cccc3F)c2F)c(-c2ccnc(N)n2)s1	inactive
COc1nccc(-c2c(-c3ccc(F)cc3)ncn2C2CCC(O)CC2)n1 (stereo not drawn)	inactive
Nc1ccc(-c2ccc3ncc4ccc(=O)n(-c5cccc(C(F)(F)F)c5)c4c3c2)cn1	0.132 µM (active)
CC(C)(O)CC(=O)NCCn1ccc2ncnc(Nc3ccc(Oc4cccc(C(F)(F)F)c4)c(Cl)c3)c21	inactive
Nc1ccn([C@@H]2O[C@H](CO)[C@@H](O)[C@H]2O)c(=O)n1	inactive
CCCCc1ccc(NS(=O)(=O)c2ccc(C)c(C(=O)N3CCN(c4cccc(C)c4C)CC3)c2)cc1	inactive
O=S(=O)(NCCNCC=Cc1ccc(Br)cc1)c1cccc2cnccc12	5.26 µM (active)
CNC(=O)c1cc(COc2nnc(Nc3ccc(Cl)cc3)c3ccoc23)ccn1	inactive
O=c1[nH]c(=O)n([C@H]2C[C@@H](O)[C@@H](CO)O2)cc1I	inactive
CN1c2ccccc2C(=O)N2CCc3c([nH]c4ccccc34)C21 (stereo not drawn)	inactive
CNC(=O)[C@H](CC1=CN=C2C=CCC=C12)NC(=O)[C@@H](CC(=O)NO)CC(C)C	0.264 µM (active)
COc1ccc(-c2ccc3ncc4c(c3c2)n(-c2ccc(N3CCNCC3)c(C(F)(F)F)c2)c(=O)n4C)cn1	0.0418 µM (active)
